# Data taken from PubChem BioAssay (NCATS).
# A number with no mark means an inactive call. Results filed as inconclusive are left out. Entries that show only a call come without a potency. The source made the active and inactive calls. Calls follow the shape of the dose curve; as a rule, active = well fitted curve in the direction sought with a large enough effect; inconclusive = small, poorly fitted or top-dose-only effect, or another doubt; inactive = no such curve, though single readings can be large; an effect the other way counts as inactive or inconclusive.
# Key:
# [1] = biological target: Phospholipid hydroperoxide glutathione peroxidase GPX4 (Homo sapiens) (UniProt P36969); assay: Primary qHTS Assay for Inhibitors of Recombinant Selenoprotein Glutathione Peroxidase 4 (GPX4) (AID 1845192); also: nearly all actives have a fitted effect of over 65% in size
# Chain of Phospholipid hydroperoxide glutathione peroxidase GPX4 (Homo sapiens) (P36969 whole entry, looked up): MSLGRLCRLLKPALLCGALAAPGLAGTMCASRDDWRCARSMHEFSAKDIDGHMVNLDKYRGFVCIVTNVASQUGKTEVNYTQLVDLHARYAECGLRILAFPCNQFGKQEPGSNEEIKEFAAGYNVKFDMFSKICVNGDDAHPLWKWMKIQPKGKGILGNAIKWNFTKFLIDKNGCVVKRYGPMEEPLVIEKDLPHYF
# Procedure, shortened: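 NADPH consumption followed by fluorescence at 340/450 nm, t=0 and after 15 min at room temperature. Reaction started with cumene hydroperoxide (0.5 mM final) after 30 min compound–GPX4 preincubation; final 200 nM GPX4, 100 nM GR, 1 mM GSH, 0.5 mM NADPH.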
# [2] = biological target: Luciferin 4-monooxygenase (Photinus pyralis) (UniProt P08659); assay: Primary firefly luciferase (FLuc) qHTS assay for identification of artifact compounds. (AID 1845220); also: nearly all actives have a fitted effect of over 60% in size
# Procedure, shortened: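 Compounds sat 15 min at room temperature with 10 uM luciferin and 10 uM ATP (pH 7.6 Tris acetate). Firefly luciferase (10 nM final) was then added, and luminescence was read 5 min later. Data normalized to no-enzyme and DMSO controls were Hill-fitted.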
# [3] = Primary fluorescence-based thiol-reactive (MSTI) qHTS assay for identification of artifact compounds. (AID 1845221); also: nearly all actives have a fitted effect of over 65% in size; also: potency is read from the fitted curve at half-maximal effect;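 as to activity change, negative = thiol reactive: series mostly up to about 54 µM; thiol-reactive compounds lower the probe fluorescence signal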
# Procedure, shortened: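 qHTS titration of compound; 4 uM MSTI, PBS pH 7.4, 2% DMSO; 1 h RT, dark; fluorescence 525/598 nm; normalized to Acetyl-MSTI and MSTI; 4-parameter Hill fit.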
# [4] = system: Nanoluciferase (engineered Oplophorus gracilirostris luciferase); assay: Primary Nanoluciferase (NLuc) qHTS assay for identification of artifact compounds. (AID 1845222); also: potency is read from the fitted curve at half-maximal effect
# Procedure, shortened: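 Luminescence from secreted NLuc (filtered, 1:55-diluted S16 cell medium) read 5 min after Nano-Glo substrate; compounds preincubated 15 min, RT. Hill fits of inhibition normalized to DMSO and no-enzyme.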
# [5] = Primary redox qHTS assay for identification of artifact compounds. (AID 1845223)
# Procedure, shortened: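 Redox-cycling detection via DTT (250 uM final) oxidation coupled to Amplex Red (25 uM)/HRP (250 mU/mL) in HBSS. 15 min preincubation plus 30 min after DTT, room temperature. Ex/Em 525/598 nm; 4-parameter Hill fit against DMSO and 10 uM DA3003.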
SMILES,Potency [1],Potency [2],Potency [3],Potency [4],Potency [5],"activity change, negative = thiol reactive [3]",redox activity (% of DA3003) [5]
OC[C@H]1O[C@@H](Oc2cc(O)cc(-c3cc4ccc(O[C@@H]5O[C@H](CO)[C@@H](O)[C@H](O)[C@H]5O)cc4o3)c2)[C@H](O)[C@@H](O)[C@@H]1O,inactive,inactive,10.3 µM (active),inactive,inactive,–,–
CC(C)=C1C[C@@]2(C)C(=CC1=O)CC[C@@H](O)[C@@H]2C,inactive,inactive,inactive,–,inactive,–,–
CC(C)=CCC[C@](C)(O[C@@H]1O[C@H](CO[C@@H]2OC[C@H](O)[C@H](O)[C@H]2O)[C@@H](O)[C@H](O)[C@H]1O)[C@H]1CC[C@]2(C)[C@@H]1[C@H](O)C[C@@H]1[C@@]3(C)CC[C@H](O[C@@H]4O[C@H](CO)[C@@H](O)[C@H](O)[C@H]4O[C@@H]4O[C@H](CO)[C@@H](O)[C@H](O)[C@H]4O)C(C)(C)[C@@H]3CC[C@]12C,inactive,inactive,inactive,inactive,inactive,–,–
COC(=O)c1c(CC=C(C)C)c(OC2OC(CO)C(O)C(O)C2O)c2ccccc2c1OC1OC(CO)C(O)C(O)C1O (stereo not given),inactive,inactive,inactive,–,inactive,–,–
COc1ccc2[nH]c(S(=O)Cc3ncc(C)c(OC)c3C)nc2c1 (stereo not given),–,inactive,11.9 µM (active),inactive,inactive,–,–
CN(C)CCC[C@]1(c2ccc(F)cc2)OCc2cc(C#N)ccc21,inactive,inactive,inactive,inactive,inactive,–,–
O=[N+]([O-])c1cc(Cl)ccc1S(=O)(=O)N1CCN(Cc2ccccc2)CC1,inactive,inactive,–,–,inactive,–,–
O=C(NC1Cc2ccccc2N(C[C@@H](O)CO)C1=O)c1cc2cc(Cl)sc2[nH]1 (stereo not given in full),inactive,inactive,inactive,inactive,inactive,–,–
CC(C)C[C@H](NC(=O)[C@@H]1O[C@H]1C(=O)O)C(=O)NCCCCN=C(N)N,inactive,inactive,inactive,inactive,inactive,–,–
C=C1C(O)CCC2(C)CC3(OC)OC(=O)C(C)=C3CC12 (stereo not given),inactive,inactive,inactive,inactive,inactive,–,–
CNC(=O)c1ccc2c(c1)CCO[C@H]2CCN1CCN(c2ccc(C(N)=O)cc2)CC1,inactive,inactive,inactive,–,inactive,–,–
Cc1ccccc1N1CCN(S(=O)(=O)C[C@]23CC[C@H](C[C@@H]2NC(=O)[C@@H](N)CCS(C)(=O)=O)C3(C)C)CC1,inactive,inactive,inactive,inactive,inactive,–,–
CCCSc1nc(NC2CC2c2ccc(F)c(F)c2)c2nnn(C3CC(OCCO)C(O)C3O)c2n1 (stereo not given),inactive,inactive,inactive,inactive,inactive,–,–
CN1CCCC1Cc1c[nH]c2ccc(CCS(=O)(=O)c3ccccc3)cc12 (stereo not given),inactive,–,inactive,inactive,–,–,–
COc1cc(/C=C/c2ccccc2)c(C(=O)O)c(O)c1CC=C(C)C,inactive,inactive,–,13.2 µM (active),–,–,–
CC1C(O)C(O)C2C(C(=O)OCCc3ccc(O)cc3)=COC(O[C@@H]3O[C@H](CO)[C@@H](O)[C@H](O)[C@H]3O)C12 (stereo not given in full),inactive,inactive,1.84 µM (active),inactive,inactive,–,–
CCOC(=O)C(CCc1ccccc1)NC(C)C(=O)N1Cc2ccccc2CC1C(=O)O (stereo not given),inactive,–,inactive,inactive,–,–,–
C=Cc1cc2oc(-c3ccc(O)c(F)c3)nc2cc1O,–,–,–,inactive,inactive,–,–
COC(O)(CC(C)C)C1Oc2cc(C)[nH]c(=O)c2O1 (stereo not given),–,inactive,inactive,inactive,inactive,–,–
CC(=O)Nc1cccc2c1c(Sc1ccc(Cl)cc1)c(C)n2CC(=O)O,inactive,inactive,–,10.7 µM (active),inactive,–,–
COC(=O)C1C(O)CCC2CN3CCc4c([nH]c5ccccc45)C3CC21 (stereo not given),inactive,inactive,–,inactive,–,–,–
CC1OC(O[C@@H]2[C@@H](O)[C@H](OC(=O)[C@]34CCC(C)(C)C[C@H]3C3=CCC5[C@@]6(C)CC[C@H](O[C@@H]7O[C@H](C(=O)O)[C@@H](O)[C@H](O[C@@H]8OC[C@@H](O)[C@H](O)[C@H]8O)[C@H]7O[C@@H]7O[C@H](CO)[C@H](O)[C@H](O)[C@H]7O)[C@@](C)(C=O)C6CC[C@@]5(C)[C@]3(C)C[C@H]4O)O[C@H](C)[C@@H]2OC2OC(C)C(OC3OCC(O)C(O)C3O)C(O)C2O)C(O)C(O)C1O (stereo not given in full),inactive,–,–,–,–,288% [at 11.5 µM],19.3% [at 11.5 µM]
COC1OC(O)C2(CCC3(O2)C(C)CC2OC(=O)C4(C)CCCC3(C)C24)C1O (stereo not given),inactive,inactive,–,inactive,inactive,–,–
O=C(O)c1ccnc2cc(-c3nc4ccccc4n3CCN3CCCCC3)sc12,–,inactive,inactive,inactive,inactive,–,–
C=C(CCO)C(=O)OCC1OCC(OC(=O)C(=C)CCO[C@@H]2O[C@H](CO)[C@@H](O)[C@H](O)[C@H]2O)C(O)C1O (stereo not given in full),inactive,inactive,inactive,inactive,inactive,–,–
C=C(C)[C@@H]1CC[C@]2(CO)CC[C@]3(C)[C@H](CC[C@@H]4[C@@]5(C)CC[C@H](O)C(C)(C)[C@@H]5CC[C@]43C)[C@@H]12,–,inactive,inactive,inactive,inactive,–,–
COc1ccc(N2CCN(CCCNC(=O)Cn3c(=O)c4cccn4c4c(C)ccnc43)CC2)cc1,inactive,inactive,–,inactive,inactive,–,–
